Source: PubChem BioAssay
Most compounds without a hit are left out; they make up all but 2% or so of the library.
697 NFkB inh: inhibitors of the PMA/ionomycin-induced NF-kB reporter in 697 B cells; 697 B-cell NF-kB luciferase reporter, 16 h; inhibition, % at 4 µM; 0.33% of 330,000 active; in the data active = inhibition above about 35%
NR2F2 inh: blocks human COUP-TFII nuclear receptor. inhibition, % at 8.6 µM. AID 686940. HEK293T NGFI-A luciferase reporter, luminescence. 0.7% of 370,000 active;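 active = inhibition above a per-plate cutoff, mean inhibition of test wells between control levels plus 3 SD, cut at about 38% in these data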;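 note: cells cotransfected with COUP-TFII expression vector driving the NGFI-A reporter; 0% = median of COUP-TF2 test wells and 100% = reporter-only cells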
GalR3 antag: antagonists of human GalR3. O60755. HEK293 GalR3-CNG cAMP membrane potential fluorescence; galR3 body fused to GalR1 C-terminus. inhibition, % at 3 µM. 0.44% of 360,000 active. AID 651719;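 active = inhibition above the screen-wide average plus 3 SD, cut at about 13% in these data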;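 note: forskolin and galanin both at EC90 stimulate the cells; cAMP rise reported by CNG channel membrane potential dye signal; 0% = forskolin plus galanin with DMSO and 100% = forskolin alone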
Target sequence (O60755 1-299 limits assumed): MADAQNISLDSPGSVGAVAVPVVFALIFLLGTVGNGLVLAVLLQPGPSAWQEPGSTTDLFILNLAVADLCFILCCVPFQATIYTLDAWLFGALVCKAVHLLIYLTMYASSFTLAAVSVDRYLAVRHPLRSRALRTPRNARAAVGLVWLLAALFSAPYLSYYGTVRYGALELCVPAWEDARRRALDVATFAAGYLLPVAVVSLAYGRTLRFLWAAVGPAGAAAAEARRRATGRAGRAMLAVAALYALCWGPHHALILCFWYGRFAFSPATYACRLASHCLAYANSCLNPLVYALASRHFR
Jurkat NFkB inh: lowers PMA/ionomycin-induced NF-kB signal in Jurkat cells. 0.53% of 330,000 active. PMA/ionomycin-induced NF-kB luciferase reporter, luminescence. inhibition, % at 4 µM; in the data active = inhibition above about 50%
Gli-Sufu antag: Gli-Sufu pathway antagonism; Sufu-KO-LIGHT fibroblasts, Gli luciferase reporter luminescence; inhibition, % at 5 µM; 0.74% of 340,000 active; AID 588413;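 active = inhibition above about 55%, limit read from the data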;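 note: 0% = DMSO-treated cells and 100% = wells with medium but no cells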
GalR3 conf: GalR3 (human) antagonism, confirmation; 59% of 1,600 active; AID 652245; shares compounds with GalR3 antag; inhibition, % at 3 µM; HEK293 GalR3 CNG cAMP biosensor, membrane potential fluorescence; galR3 fused to GalR1 carboxy tail; challenged with forskolin and galanin at EC90;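 active = inhibition above the primary screen's cutoff, the mean inhibition of all screened compounds plus 3 SD, cut at about 13% in these data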;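 note: 0% = forskolin plus galanin and 100% = forskolin alone with DMSO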
CNG parental: counter-screen for GalR3 antagonists: nonspecific agonists in parental HEK-CNG cells | shares compounds with GalR3 antag | HEK293-CNG parental cells, cAMP membrane potential fluorescence; normalised: DMSO wells 0%, forskolin wells 100% | activation, % at 3 µM | 10% of 1,600 active; in the data active = activation above about 1.3%
An asterisk follows results filed as active; · = not tested or not shown.

SMILES | 697 NFkB inh | NR2F2 inh | GalR3 antag | Jurkat NFkB inh | Gli-Sufu antag | GalR3 conf | CNG parental
O=S1(=O)c2ccc(N3CCSCC3)cc2Oc2ccccc2CN1Cc1cn(Cc2cccc(F)c2)nn1 | · | 13 | · | · | · | · | ·
COC(=O)[C@]12C[C@H](CC(=O)NCc3cccc4ccccc34)C(=O)N(Cc3ccc(Cl)cc3Cl)C1=C[C@H](C(C)(C)C)O[C@@H]2C | · | -16 | · | · | · | · | ·
Cc1cccc(C)c1NC(=O)Cn1nnc(-c2ccncc2)n1 | · | -17 | · | · | · | · | ·
CCOC(=O)c1sc2ncnc(N3CCN(C(=O)OCC)CC3)c2c1C | -6 | 10 | 15* | 10 | 1 | 21* | 0
O=C(NCC(F)(F)F)c1ccc2sc([C@@H]3O[C@H](CO)[C@H](O)[C@H](O)[C@H]3O)nc2c1 | · | -61 | 40* | · | · | 0 | 0
COc1cc(C(=O)NCCc2cc3c(OC)ccc(OC)c3[nH]c2=O)cc(OC)c1OC | 1 | -12 | 14* | -5 | -1 | 15* | 0
CC(C)CN(C(=O)CN1CCN(S(=O)(=O)c2ccc3ccccc3c2)CC1)c1c(N)n(CC(C)C)c(=O)[nH]c1=O | 14 | 13 | 18* | -9 | -1 | -4 | 0
CC(C)CC1NC(=O)N(Cc2nc3ccccc3s2)C1=O (stereo not given) | 13 | -17 | 19* | -6 | -15 | -1 | 0
Cn1c(=O)[nH]c(=O)c2c1nc(N1CCOCC1)n2CCN1CCOCC1 | 19 | -4 | -3 | -20 | -2 | · | ·
CCNC(=O)c1ccc(NC(=O)CC2SC(N3CCCCC3)=NC2=O)cc1 (stereo not given) | 22 | -8 | 16* | -9 | 4 | 6 | 0
CC(C)=CCN1CCN(Cc2cccn2-c2nccs2)CC1CCO (stereo not given) | -9 | 5 | 2 | -18 | -11 | · | ·
CC(C)(C)C(=O)NC(=S)NNC(=O)c1ccc(Cl)cc1Cl | -4 | -13 | 16* | -3 | -4 | 13* | 0
C=CCn1c(COc2ccccc2)nnc1SCC(=O)Nc1ccc(Oc2ccccc2)cc1 | · | 7 | · | · | · | · | ·
COc1cc([N+](=O)[O-])cc(/C=N/NC(=O)c2cncc(Br)c2)c1O | -2 | 5 | 25* | 5 | 6 | 38* | 0
O=C(CSc1ncc(C(F)(F)F)cc1Cl)NCC1CCCO1 (stereo not given) | -3 | -23 | 13* | -15 | -2 | 2 | 1
COc1ccc(N2CCN(Cc3nc4c(c(=O)[nH]c(=O)n4C)n3CC(C)=O)CC2)cc1 | 15 | -5 | 13* | 4 | 1 | 1 | 0
O=C(Cn1nc(-c2ccc(N3CCOCC3)c([N+](=O)[O-])c2)c2ccccc2c1=O)N1CCCCC1 | 2 | 12 | 15* | -9 | 0 | 60* | 0
O=[N+]([O-])c1cccc(-c2nnc(C3CC3)o2)c1 | 5 | -5 | -5 | 8 | 4 | · | ·
O=C(NC(Cc1ccccc1)C(=O)O)/C(=C/c1ccccc1)NC(=O)c1ccco1 (stereo not given) | -10 | -13 | 16* | -9 | -11 | 8 | 0
CCOc1ccc(CN2CCN(C(=O)c3ccccc3)CC2)cc1 | 14 | 25 | -6 | -3 | -24 | · | ·
CC(=O)NC(c1ccco1)c1ccc2cccnc2c1O (stereo not given) | -4 | · | · | 21 | -10 | · | ·
CC(C)=CCC/C(C)=C/CNCC(=O)N1c2ccccc2[C@]2(c3ccccc3)C[C@@H]3C(=O)N(C/C=C(\C)CCC=C(C)C)CC(=O)N3[C@H]12 | · | 6 | · | · | · | · | ·
Cc1cccc(C)c1OCc1cccc(C2Nc3ccccc3C(=O)N2Cc2ccco2)c1 (stereo not given) | · | 9 | · | · | · | · | ·
Cc1ccc(-n2c(SCC(=O)c3ccc(Br)cc3)nnc2-c2ccncc2)cc1 | · | -5 | · | · | · | · | ·
CCOC(=O)c1sc2ncnc(N3CCN(CC)CC3)c2c1C | -10 | -3 | -2 | -8 | 9 | · | ·
SMILES | 697 NFkB inh | NR2F2 inh | GalR3 antag | Jurkat NFkB inh | Gli-Sufu antag | GalR3 conf | CNG parental
C=CCN(C)CC#CCCCCl | · | -10 | · | · | · | · | ·
O=C(COc1ccc2c(c1)oc(=O)c1ccccc12)NC(Cc1ccc(Cl)cc1)C(=O)O (stereo not given) | -9 | -7 | 26* | -8 | -13 | 4 | 0
CC1(C(=O)N2CCC(Oc3cccnc3)CC2)CC1 | · | 18 | · | · | · | · | ·
CC12CCC(C/C1=N\N=C1\NC(=O)/C(=C\c3ccc(Cl)cc3)S1)C2(C)C (stereo not given) | -40 | 12 | 17* | -8 | -7 | -16 | 34*
CCOc1ccc(OCc2cccc(C(=O)N3CCCCCC3)c2)cc1 | -27 | -39 | -5 | 26 | -78 | · | ·
O=S(=O)(NCC1CN(S(=O)(=O)c2c(F)cccc2F)C1)c1ccc2c(c1)OCCO2 | -20 | 31 | 73* | 22 | 28 | 103* | 0
COc1ccc(CCN(Cc2cccs2)S(=O)(=O)c2ccc(C)s2)cc1OC | · | 32 | · | · | · | · | ·
CCOC(=O)C(=CNc1ccc(S(N)(=O)=O)cc1)C(=O)OCC | 22 | -37 | 13* | 7 | -4 | 29* | 1
Cc1c(CCC(=O)NCCCCCC(=O)O)c(=O)oc2c(C)c3oc4c(c3cc12)CCCC4 | 23 | -2 | 8 | -13 | 3 | · | ·
Cc1nnc(NC(=O)C(C)Sc2nnc(CCNC(=O)c3ccccc3F)n2C)s1 (stereo not given) | 16 | -7 | 13* | 22 | 7 | 5 | 0
Cc1cc(C)c2nc(N3C(=O)C(O)=C(C(=O)c4ccco4)C3c3ccc(O)cc3)sc2c1 (stereo not given) | -40 | -10 | 45* | -12 | 7 | 12 | 1
C=C(C)COc1ccc(-c2ncncc2-c2ccc(Br)cc2)c(O)c1 | -3 | 10 | -9 | 8 | 0 | · | ·
CCN(CC)S(=O)(=O)c1ccc(Oc2ccccc2OC)cc1 | -4 | 14 | -3 | -1 | 2 | · | ·
CCN(C(=O)COC(=O)c1ccc(Sc2ncn[nH]2)c([N+](=O)[O-])c1)c1ccccc1C | · | -6 | · | · | · | · | ·
CC1CC(C)CN(C(=O)CSCC(=O)O)C1 (stereo not given) | 16 | -8 | 13* | 18 | 8 | -2 | 0
CN(CC1CCCO1)S(=O)(=O)c1ccc(C(=O)Nc2ccc3c(c2)OCO3)cc1 (stereo not given) | 5 | 9 | 2 | 5 | -7 | · | ·
COc1ccc(CNC(=O)CCNS(=O)(=O)c2ccc3[nH]c(=O)oc3c2)cc1 | · | -2 | · | · | · | · | ·
O=C(COC(=O)c1n[nH]c2ccccc12)NCCc1ccc(Cl)cc1 | 13 | -36 | 36* | 3 | -3 | 56* | 1
